From PubChem
BoNT-A LC inh2: BoNT A light chain protease inhibition; AID 588499; hit rate 0.17% among 360,000; multiplex microsphere protease substrate cleavage, flow cytometry; inhibition, % at 10 µM
BoNT-F LC inh: inhibitors of Botulinum neurotoxin F light chain protease; Multiplex microsphere protease cleavage assay, flow cytometry; inhibition, % at 10 µM; hit rate 0.22% among 360,000; AID 588497; in the data active = inhibition above about 35%, passing the limit was not always enough; inconclusive = no clear call, values can overlap the other calls
Autofluor counter: flagged as autofluorescent in microsphere protease counterscreen; hit rate 3.1% among 360,000; fluorescence intensity (test concentration not listed); compound autofluorescence counterscreen, microsphere flow cytometry; hits give high values; in the data active = fluorescence intensity above about 16000; inconclusive = no clear call, values can overlap the other calls
Anthrax LF prot: inhibitors of Bacillus anthracis lethal factor protease. P15917. hit rate 0.12% among 360,000. multiplex microsphere protease cleavage assay, LF. inhibition, % at 10 µM
A number is an active result; – = inactive; ? = inconclusive. Compounds with a hit are over-represented: about 3.5% of the library has one in this group of screens. Cut-off read from the data, not from the text of the source, unless noted: active = inhibition above about 30%; inconclusive = no clear call, values can overlap the other calls; inactive = below that.

SMILES	BoNT-A LC inh2	BoNT-F LC inh	Autofluor counter	Anthrax LF prot
O=C(CSc1nccc(=O)[nH]1)c1ccccc1Br	–	–	16683	–
O=C(OCc1nc2ccccc2[nH]1)C12CC3CC(CC(C3)C1)C2	–	–	17109	–
Cc1ccc(NC(=O)Cn2cccc2)cc1Cl	–	–	–	–
N#C/C(=C/c1ccc(N2CCCCCC2)o1)c1cccc(F)c1	–	–	28830	–
COc1ccc(Oc2c(C)oc3cc(OC(=O)N4CCOCC4)ccc3c2=O)cc1	–	–	16237	–
Cc1ccc(NC(=O)NC(=O)CSc2nnnn2C)c(C)c1	–	–	20545	–
CC(C)NC(=S)N/N=C1\CCCCC1C1CCCCC1 (stereo not drawn)	?	–	22179	–
O=C(c1ccccc1F)c1cn(Cc2ccc(F)cc2)c2ccccc12	–	–	–	–
CC(C)(C)c1ccc(C(=O)c2c[nH]c(C(=O)NCCCn3ccnc3)c2)cc1	?	–	24832	–
CCC1CCCCN1C(=O)c1cc(-c2ccc(Cl)c(Cl)c2)on1 (stereo not drawn)	?	–	25388	–
CCC(CC)C(=O)Nc1ccc(Sc2ccc([N+](=O)[O-])cc2)cc1	–	–	19877	–
Cc1noc(C)c1C(=O)Nc1nc(C23CC4CC(CC(C4)C2)C3)cs1	–	–	23212	–
CCOc1ccc(N=Cc2c(O)n(C(C)(C)C)c(=O)[nH]c2=O)cc1	–	–	23346	–
COc1ccc(-c2nnn(CCc3nn[nH]n3)n2)cc1OC	–	–	21931	–
Cn1c(SCCOc2ccc(Cl)cc2)nnc1-c1ccncc1	–	–	23566	–
COC(=O)CSc1nnc(CNC(=O)c2cccc(C)c2)n1-c1ccccc1OC	?	–	22455	–
Cc1ccc(C(=O)N(CC(C)C)c2c(N)n(Cc3ccccc3)c(=O)[nH]c2=O)o1	–	–	–	?
COc1ccc(Cl)cc1C(=O)NC1CC(C)(C)NC(C)(C)C1	–	–	–	–
O=C(NCc1ccccn1)c1ccc(NS(=O)(=O)c2ccccc2)cc1	–	–	–	–
CC(NC(=O)c1cc(-c2ccc3c(c2)OCO3)nc2ccccc12)C(C)(C)C (stereo not drawn)	–	–	21612	–
CCc1ccc(CNCCc2ccccc2F)cc1	–	–	–	–
Cc1sc2nc(SCC(=O)NCCOCCO)n(C)c(=O)c2c1C	–	–	21931	–
CCCn1nc(C(=O)Nc2cc(C(=O)OC)ccc2C)c2ccccc2c1=O	–	–	–	–
CSc1cccc(CN2CCC(n3nccc3NC(=O)C3CC3)CC2)c1	–	–	–	–
O=C(c1ccccc1)c1cn(CC(=O)N2CCOCC2)c2ccccc12	–	–	–	–
SMILES	BoNT-A LC inh2	BoNT-F LC inh	Autofluor counter	Anthrax LF prot
CCC(=O)OCC(=O)[C@@]1(OC(=O)CC)[C@@H](C)C[C@H]2[C@@H]3CCC4=CC(=O)C=C[C@]4(C)[C@@]3(Cl)[C@@H](O)C[C@@]21C	–	–	–	–
N#C/C(=C/c1ccc(N2CCCCCC2)o1)c1ccc(F)cc1	–	–	–	–
Cc1ccc(C(=O)COC(=O)COc2ccccc2C)cc1	–	–	–	–
CC[n+]1c(/C=C/N(C)c2ccccc2)sc2ccc(Cl)cc21	59	43	–	59
O=C(NC(=S)Nc1ccccc1N1CCCCC1)c1ccc(-c2cccc([N+](=O)[O-])c2)o1	–	–	–	–
O=C(CNS(=O)(=O)c1ccccc1)Nc1ccccc1Br	–	–	–	–
O=P(OC1CCCCC1)(OC1CCCCC1)C(O)c1c(Cl)cccc1Cl (stereo not drawn)	–	–	17127	–
CCOC(=O)c1c(NC(=S)Nc2ccc(OCC)cc2)sc2c1CCN(C)C2	–	–	–	–
COc1ccc(CCNC(=O)c2c(Cl)ccc(Cl)c2OC)cc1OC	–	–	–	–
Nc1c(C(=O)NCc2ccco2)c2nc3ccccc3nc2n1CCN1CCOCC1	–	–	21216	–
Cc1cccc(N2CCN(S(=O)(=O)c3ccc4c(c3)CCN4C(=O)CCC(=O)O)CC2)c1C	–	–	24315	–
CCOC(=O)C1CCCN(C(=O)/C(=C/c2ccco2)NC(=O)c2ccccc2)C1 (stereo not drawn)	–	–	–	30.6
COc1cccc(NC(=O)CN(C)C(=O)c2ccc3ccccc3c2)c1	–	–	23982	–
Cc1cc(Oc2nnnn2-c2ccccc2)ccc1Cl	?	–	19957	–
Cc1ccccc1-c1nc(CN2CCC(C(=O)NCCN3CCOCC3)CC2)c(C)o1	–	–	–	–
CC1(C)CC(=O)C(C2(O)C(=O)N(Cc3ccccc3)c3ccccc32)CO1 (stereo not drawn)	?	–	22533	–
CCN1CCN(C(c2cccs2)C(C)NC(=O)c2ccccc2)CC1 (stereo not drawn)	–	–	–	–
